As a reminder, the inhibition is the change of the read-out against control, counted positive when it falls.

About 95 (0.1%) of roughly 84,000 compounds were called active. Cut-off read from the data, not from the text of the source: active = inhibition above about 25% (passing the limit was not always enough); inactive = the rest. Many of the other results were omitted from the sample, so actives are more common in it than they were.

The test system of the test is BasE (2,3-dihydroxybenzoate-AMP ligase), Acinetobacter baumannii ATCC 17978. As to the kind of experiment: BasE siderophore enzyme inhibitors, primary screen, biochemical, Acinetobacter baumannii ATCC 17978, fluorescence polarization (AID 485350).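 Note: 0% = negative plate control signal and 100% = positive plate control signal.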 Particulars: purified BasE, fluorescence polarization binding displacement; active compounds read high; concentration not given here. On the technique in general: In fluorescence polarisation assays a small probe gives low polarisation when free and higher when bound to something large.
As to `COc1ccc(O)c(C(=O)c2cnn(C(=O)c3ccc4c(=O)n5c(nc4c3)CCC5)c2)c1`, the inhibition was -0.87% (inactive). As for `O=C1N(CNc2ccccc2)CCN1CNc1ccccc1`, the inhibition was 1.83% (inactive).

Take `C=CCC(CC=C)(C(N)=O)c1ccccc1`: the inhibition was 2.87% (inactive). To `C=CCn1cc(/C=C(\C#N)C(=O)NC2CCCCC2)c2ccccc21` belongs 2.71% (inactive). As to `CC(C)C(NC(=O)C1CCCCC1)C(=O)O` (stereo unspecified), the inhibition is 3.11% (inactive). On to `Cc1ccc(CN2CCC(CNC(=O)Cn3c(=O)oc4ccccc43)CC2)cc1`, for which the inhibition was 3.44% (inactive). On to `O=C1CN(C(=O)CSC2=Nc3ccccc3CS2)c2ccccc2N1`, for which the inhibition is -1.75% (inactive). With `O=C(NCC(c1ccco1)N1CCCCC1)c1ccc(S(=O)(=O)N2CCCC2)cc1` (stereo unspecified), the inhibition is 1.67% (inactive).

As to `COc1ccc(CNC(=O)c2cc3c(C)nccc3[nH]c2=O)cc1`, the inhibition was 0.94% (inactive). Regarding `Oc1ccc(N=Cc2cn(-c3ccccc3)nc2-c2ccco2)cc1`, the inhibition is -0.83% (inactive).

Consider `O=C(c1ccc2c(c1)C(=O)N(Cc1ccncc1)C2=O)N1CCN(S(=O)(=O)c2ccc(OC(F)(F)F)cc2)CC1`, for which the inhibition was 0.9% (inactive). Regarding `O=C(Oc1ccc2c3c(c(=O)oc2c1)CCC3)C1CCCCC1`, the inhibition was 2.18% (inactive). In the case of `Cc1ccc(Cl)cc1NC(=O)CSc1nc2c(oc3ccccc32)c(=O)n1C1CCCC1`, the inhibition was 0.55% (inactive).

For the compound `c1snnc1C12CC3CC(CC(C3)C1)C2`, the inhibition was -2.21% (inactive). With `Cc1cc(C(=O)N/N=C/c2ccc(O)cc2)c2ccccc2n1`, the inhibition was -0.11% (inactive). For the compound `CS(=O)c1nc(-c2cccs2)cc(-c2ccccc2)c1C#N` (stereo unspecified), the inhibition is -2.06% (inactive). Regarding `C/C(N)=C(/C#N)C(=O)CSc1n[nH]c(C(C)C)n1`, the inhibition is 1.38% (inactive). In the case of `O=C(O)Cc1cc(=O)n(C2CCS(=O)(=O)C2)[nH]1` (stereo unspecified), the inhibition is -0.2% (inactive). For the compound `CN(C)S(=O)(=O)c1ccc(C(=O)Nc2ccccc2C(=O)NCc2ccc3c(c2)OCO3)cc1`, the inhibition was -2.15% (inactive). For `CC1(C)CC(=O)C=C(N2CCN(c3ccccc3F)CC2)C1`, the inhibition is 0.11% (inactive). Turning to `CC(c1ccccc1)N(C)CN1C(=O)c2ccccc2C1=O` (stereo unspecified), the inhibition is -0.8% (inactive). With `CC(=O)Nc1cccc(C(=O)OCC(=O)N2CCN(c3ccccc3)CC2)c1`, the inhibition is 0.21% (inactive). To `CC(Oc1coc(CN2CCN(Cc3ccccc3)CC2)cc1=O)c1ccccc1` (stereo unspecified) belongs -0.18% (inactive).

Take `CCOC(=O)c1cc(-c2ccc(S(=O)(=O)N(C)Cc3cnn(-c4ccccc4)c3)s2)on1`: the inhibition is -0.03% (inactive). The same measure for `O=C(CSc1nnc(Cc2csc(Nc3cccc(Cl)c3)n2)o1)c1ccc2c(c1)OCCO2`: -0.63% (inactive); for `CCCCn1c(SCc2nnc(-c3cccs3)o2)nc2cc(S(N)(=O)=O)ccc21`: -3.81% (inactive); for `N#Cc1ccc(Cn2cc(Br)ccc2=O)cc1`: 0.99% (inactive). Consider `CCN(CC(=O)NCc1cccs1)C(=O)c1ccc2c(c1)SC1=NS(=O)(=O)CCN12`, for which the inhibition was 0.92% (inactive). To `O=C1CSC(=Nc2ccccc2)N1S(=O)(=O)c1ccccc1` belongs 0.27% (inactive); to `O=C(OCC(=O)N1CCCc2ccccc21)c1cc2ccccc2oc1=O`, -0.7% (inactive). The same measure for `Cc1cc(Oc2ccc3c(c2)OCO3)nc2ccccc12`: 6.24% (inactive); for `N#Cc1cccc(OC(=O)c2ccccc2)c1`: 1.16% (inactive); for `CCOC(=O)/C=C1\SCC(=O)N1Cc1cc(Cl)cc2c1OCOC2`: -0.76% (inactive). Turning to `Cc1cc(C)n2nc(SCc3nc4ccc(Cl)cc4n3CCO)nc2n1`, the inhibition is -0.85% (inactive).

In the case of `O=C(O)Cc1ccc(C(F)(F)F)cc1`, the inhibition is -1.44% (inactive). As to `N#CSc1ccc(N2CCCCC2)cc1`, the inhibition is 1.12% (inactive). `CCOc1ccnc2sc(C(=O)c3cccnc3)c(N)c12`: the inhibition was 1.88% (inactive). The same measure for `COC(=O)c1cccc(NS(=O)(=O)c2cccs2)c1`: 0.35% (inactive).

In the case of `O=S(=O)(NCCC1=CCCCC1)c1ccc(Cl)cc1`, the inhibition is -0.06% (inactive). As to `O=C(c1cc(-c2cccs2)on1)N1CCCC1`, the inhibition is -0.81% (inactive). The same measure for `CCOC(=O)CC1=CSC(NC)N1c1c(C)cc(C)cc1C` (stereo unspecified): 0.61% (inactive). Take `COCCc1cc(C(F)(F)F)c2c(=O)n(C)c(=O)n(C)c2n1`: the inhibition was -0.29% (inactive). Take `NC(=O)C[n+]1cccc(C(N)=O)c1`: the inhibition was -2.44% (inactive). Turning to `CO/N=C(/C(=O)N[C@@H]1C(=O)N2C(C(=O)[O-])=C(C[N+]3(C)CCCC3)CS[C@H]12)c1csc(N)n1`, the inhibition was -0.27% (inactive). Regarding `COc1cc(OC)c(C2Nc3c(C)cc(C)cc3-c3cc(C)nn32)cc1OC` (stereo unspecified), the inhibition was 0.21% (inactive). As to `O=C(CC1SC(=Nc2ccccc2)NC1=O)NC1CC1` (stereo unspecified), the inhibition is 0.62% (inactive).

On to `Cc1ccc(C2=NN(C(=O)CSc3nc(N)cc(N)n3)C(c3ccco3)C2)cc1` (stereo unspecified), for which the inhibition is 2.13% (inactive). For the compound `Cn1c(N)c(C(=O)NCc2ccccc2)c2nc3ccccc3nc21`, the inhibition was -1.54% (inactive). For the compound `COc1ccc(Cl)cc1NC(=O)CN1C(=O)CSC(C)C1=O` (stereo unspecified), the inhibition was 0.33% (inactive). Take `Cc1[nH]c2ccccc2c1C1=CCN(S(=O)(=O)c2cccc3nsnc23)CC1`: the inhibition is -2.27% (inactive). To `Clc1ccc(/C=N/NCc2cn3ccsc3n2)cc1` belongs 0.12% (inactive); to `O=C(C1=Cc2sc3c(c2CS1)CCCC3)N1CCCC1`, 0.06% (inactive). Turning to `CCOC(=O)c1nn(-c2ccccc2)c(=O)cc1OCC`, the inhibition was 0.32% (inactive).

Turning to `CCc1ccc(CCC(=O)O)cc1`, the inhibition was 1.07% (inactive). Take `O=C(NCc1ccc(-c2nc3ccccc3o2)cc1)c1ccccc1Br`: the inhibition was -0.19% (inactive). Turning to `O=C(c1ccc(S(=O)(=O)N2CCOCC2)cc1)N1CCn2c1nc1ccccc12`, the inhibition is -1.29% (inactive).

Turning to `COc1cc2c(cc1OC)C(C)N(Cc1sc3ccccc3c1C)CC2` (stereo unspecified), the inhibition was -2.07% (inactive).

For `CCn1c2ccccc2c2nnc(SCC(=O)NCCc3ccc(OC)c(OC)c3)nc21`, the inhibition is -1.45% (inactive). `CCOC(=O)c1c(C)[nH]c(C(=O)CN2C(=O)NC(CC)(c3ccc(F)cc3)C2=O)c1C` (stereo unspecified): the inhibition is -1.75% (inactive). The same measure for `CCn1c(N2CCN(S(C)(=O)=O)CC2)nc2ccccc21`: -0.64% (inactive); for `Cc1cccc(C(CC(=O)NCc2cccs2)n2cccc2)c1` (stereo unspecified): 1.33% (inactive).

For the origin of these results see PubChem BioAssay AID485350 (ICCB-Longwood Screening Facility, Harvard Medical School, 2010).
